The results in this text go back to PubChem BioAssay (EPA / NIEHS).

Each structure is given as a SMILES string. Several values for one entry are separate records, joined by “and”; a condition that tells them apart may be missing. Equal values may be shown once. Results filed as inconclusive are left out. The source holds several records for some structures; these can differ, active in one and inactive in another. Activity calls are given as the source filed them. Rule for the calls, unless noted: active = hit-call score of the fitted dose curve at least 0.9, where 1 is the maximum; inactive = score below 0.9.

Assay [1] addresses Transcriptional activator Myb (Homo sapiens) (UniProt P10242). In words: ATG_Myb_CIS: Attagene CIS-FACTORIAL HepG2 Assay for human Myeloblastosis (Myb) Proto-Oncogene Transcription Factor (AID 2282986). The following applies: HepG2 Attagene CIS-FACTORIAL Myb reporter transcription; actives raise or lower the signal. In short, it runs like this: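 Transiently transfected HepG2 cells, treated 24 h. Reporter mRNA quantified by RT-PCR/capillary electrophoresis; bidirectional fit relative to DMSO.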

The target of assay [2] is Nuclear respiratory factor 1 (Homo sapiens) (UniProt Q16656). In words: ATG_NRF1_CIS: Attagene CIS-FACTORIAL HepG2 Assay for human Nuclear Respiratory Factor 1 (NRF1) Orphan Gene (AID 2282987). The following applies: HepG2 NRF1 cis-element reporter, Attagene multiplex; actives raise or lower the signal. The essentials: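 Cells (HepG2, transient MRTU transfection) are exposed to compound for 24 h, then RNA isolated and reporter mRNA amplified and fluorescently labelled. Fragments are separated by capillary electrophoresis; signal change is fitted bidirectionally relative to DMSO.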
Nuclear respiratory factor 1 (Homo sapiens), sequence (Q16656 whole entry, looked up, the tested form may be a part): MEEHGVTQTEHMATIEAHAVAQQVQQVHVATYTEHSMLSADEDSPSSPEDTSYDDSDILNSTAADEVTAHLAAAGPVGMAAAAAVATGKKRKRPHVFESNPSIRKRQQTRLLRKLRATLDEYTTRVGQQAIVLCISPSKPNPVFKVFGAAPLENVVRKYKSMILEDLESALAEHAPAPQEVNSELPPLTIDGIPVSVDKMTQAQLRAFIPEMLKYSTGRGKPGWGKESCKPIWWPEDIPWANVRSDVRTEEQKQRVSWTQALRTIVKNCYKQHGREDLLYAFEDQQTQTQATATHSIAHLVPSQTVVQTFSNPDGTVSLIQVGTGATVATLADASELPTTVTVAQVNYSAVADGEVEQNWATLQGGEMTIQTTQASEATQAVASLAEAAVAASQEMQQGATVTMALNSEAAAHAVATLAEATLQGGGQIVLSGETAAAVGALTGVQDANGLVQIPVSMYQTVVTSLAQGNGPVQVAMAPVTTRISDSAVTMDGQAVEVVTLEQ

Assay [3] in a line: ATG_NFI_CIS: Attagene CIS-FACTORIAL HepG2 Assay for human Nuclear Factor I (NFI) (AID 2282989). The note with it: HepG2 cis-regulatory reporter, NFI response element transcription; actives raise or lower the signal. The essentials:
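Cells: human liver HepG2, transiently transfected with promoter-regulated reporter transcription units. Exposure 24 h. Detection: fluorescent RT-PCR products separated by capillary electrophoresis, normalised to DMSO negative control.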

Assay [4] concerns the target Myc proto-oncogene protein (Homo sapiens) (UniProt P01106). In words: ATG_Myc_CIS: Attagene CIS-FACTORIAL HepG2 Assay for human Myelocytomatosis (Myc) Proto-Oncogene Transcription Factor (AID 2282990). The following applies: HepG2, Attagene cis-reporter transcription factor activity; actives raise or lower the signal. In short, it runs like this: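 Multiplexed cis-reporter transcription in HepG2 cells after 24 h chemical treatment. Reporter mRNA measured by RT-PCR and capillary electrophoresis fluorescence; activity fitted bidirectionally against DMSO control.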

A short description of assay [5]: ATG_NF_kB_CIS: Attagene CIS-FACTORIAL HepG2 Assay for human Nuclear Factor Kappa B (NF-kB) (AID 2282991). The following applies: HepG2 Attagene cis-factorial NF-kB reporter mRNA; actives raise or lower the signal. In short, it runs like this:
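Measures mRNA induction of an NF-kB-responsive cis-element reporter in HepG2 cells transfected with multiple reporter units, sampled 24 h post-dosing; quantified by fluorescence after RT-PCR and capillary electrophoresis, fitted for activation or inhibition against DMSO.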

Assay [6] can be described thus: ATG_NRF2_ARE_CIS: Attagene CIS-FACTORIAL HepG2 Assay for human Nuclear Factor Erythroid 2 Related Factor 2 (NFR2) response to Antioxidant Response Elements (ARE) (AID 2282992). The following applies: HepG2 Attagene ARE/NRF2 reporter, transcription factor activity; actives raise or lower the signal. The essentials:
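Readout: reporter mRNA quantified by RT-PCR plus FAM-labelled primer extension, HpaI digestion and capillary electrophoresis, 24 h after dosing transfected HepG2 cells. Gain or loss of signal is fitted bidirectionally against DMSO baseline.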

Assay [7] is described as follows: ATG_Oct_MLP_CIS: Attagene CIS-FACTORIAL HepG2 Assay for human Octamer-Binding Transcription Factor (Oct) (AID 2282993). The note with it: HepG2 Attagene cis-factorial Oct reporter, mRNA; actives raise or lower the signal. The essentials:
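HepG2, transient MRTU transfection, cis promoter elements; 24 h dosing; RT-PCR/CE fluorescence read-out of reporter mRNA; fit both directions vs DMSO.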

A short description of assay [8]: BSK_3C_TissueFactor: BioMAP Diversity Plus: 3C Assay for Tissue Factor Biomarker Activity (AID 2282997). The following applies: BioMAP 3C HUVEC, tissue factor biomarker readout; actives raise or lower the signal. The essentials: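 After a 24 h chemical exposure of primary human umbilical vein endothelial cells, Tissue Factor levels were quantified by ELISA.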
Assay [9] in a line: BSK_3C_uPAR: BioMAP Diversity Plus: 3C Assay for Urokinase-type plasminogen activator receptor (uPAR) Biomarker Activity (AID 2282998). The following applies: BioMAP 3C HUVEC, uPAR biomarker ELISA; actives raise or lower the signal. The essentials:
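A multiplexed primary-cell system built on human umbilical vein endothelium was used, with chemical present for 24 h before reading. Cell-surface uPAR was detected by ELISA; signal change in either direction counted against DMSO.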
(In general: In an ELISA, binding on a coated surface is turned into a signal by an enzyme label.)

The nature of assay [10]: BSK_3C_VCAM1: BioMAP Diversity Plus: 3C Assay for Vascular cell adhesion molecule 1 (VCAM1) Biomarker Activity (AID 2282999). The note with it: BioMAP 3C HUVEC, VCAM1 ELISA, cytokine-stimulated; actives raise or lower the signal. The essentials:
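Vascular primary endothelium (human umbilical vein) was exposed to chemicals and assayed 24 h later. VCAM-1 levels came from ELISA, with DMSO serving as baseline for bidirectional fitting.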

Assay [11] can be described thus: BSK_4H_Eotaxin3: BioMAP Diversity Plus: 4H Assay for Eotaxin 3 Biomarker Activity (AID 2283000).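 Note: CCL26 protein level quantified by ELISA in parallel with SRB cytotoxicity check.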 The note with it: primary human endothelial cells (HUVEC); actives raise or lower the signal. The essentials:
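Chemicals were added to human umbilical vein endothelium cultures, and Eotaxin-3 was quantified by ELISA at 24 h. Values were derived by bidirectional fitting with DMSO serving as negative control and activity baseline.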

Assay [12] has as its target human Peroxisome Proliferator-activated Receptor alpha (PPARa), PPARA (gene 5465) (UniProt Q07869). Nature of the assay: ATG_PPARa_TRANS: Attagene TRANS-FACTORIAL HepG2 Assay for human Peroxisome Proliferator-activated Receptor alpha (PPARa) (AID 2283001; active = hit-call score of the fitted dose curve at least 0.9, where 1 is the maximum;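 for AC50: potency for gain of reporter signal over DMSO so agonist or activator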). The essentials:
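Exposure: 24 h, transiently transfected HepG2 cells. Endpoint: GAL4-UAS reporter mRNA, RT-PCR with capillary electrophoresis fluorescence. Baseline: DMSO; increases fitted.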

Read-out in assay [13]: Intercellular Adhesion Molecule 1 (ICAM1), ICAM1 (gene 3383)
Nature of the assay: BSK_3C_ICAM1: BioMAP Diversity Plus: 3C Assay for Intercellular Adhesion Molecule 1 (ICAM1) Biomarker Activity (AID 2283003). The following applies: primary human endothelial cells (HUVEC); actives raise or lower the signal. In short, it runs like this:
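ELISA read-out of ICAM-1; HUVEC (primary human), 3C system, 24 h post-dosing; bidirectional fit vs DMSO baseline.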

For assay [14], the target named is human Retinoic Acid Receptor beta (RARb), RARB (gene 5915) (UniProt P10826). Nature of the assay: ATG_RARb_TRANS: Attagene TRANS-FACTORIAL HepG2 Assay for human Retinoic Acid Receptor beta (AID 2283004; active = hit-call score of the fitted dose curve at least 0.9, where 1 is the maximum). The essentials: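 Transient transfection of HepG2 with multiple reporter units → chemical dosing, 24 h → total RNA isolation → RT with oligo(dT) → reporter-specific PCR, 6-FAM primer extension, HpaI digest → capillary electrophoresis. Positive direction vs DMSO control.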
human Retinoic Acid Receptor beta (RARb), RARB (gene 5915), sequence (P10826 whole entry, looked up): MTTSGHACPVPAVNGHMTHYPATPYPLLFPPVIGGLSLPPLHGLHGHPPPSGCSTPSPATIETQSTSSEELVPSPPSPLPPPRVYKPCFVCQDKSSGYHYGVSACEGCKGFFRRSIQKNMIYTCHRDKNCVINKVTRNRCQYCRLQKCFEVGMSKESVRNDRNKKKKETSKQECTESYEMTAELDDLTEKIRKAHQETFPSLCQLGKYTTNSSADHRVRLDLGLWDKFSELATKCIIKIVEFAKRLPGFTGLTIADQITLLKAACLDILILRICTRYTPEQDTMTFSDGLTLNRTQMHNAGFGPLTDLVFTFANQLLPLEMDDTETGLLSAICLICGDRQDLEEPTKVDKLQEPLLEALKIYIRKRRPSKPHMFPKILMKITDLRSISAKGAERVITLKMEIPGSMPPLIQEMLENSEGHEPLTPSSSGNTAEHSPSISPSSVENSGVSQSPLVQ

In assay [15] the target is Retinoic acid receptor alpha (Homo sapiens) (UniProt P10276). Nature of the assay: ATG_RARa_TRANS: Attagene TRANS-FACTORIAL HepG2 Assay for human Retinoic Acid Receptor alpha (RARa) (AID 2283005; active = hit-call score of the fitted dose curve at least 0.9, where 1 is the maximum). The essentials:
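HepG2 cells transiently transfected with multiple reporter units expressing chimeric RARα-GAL4 fusion, with GAL4-UAS-driven reporters. After 24 h compound exposure, reporter mRNA induction quantified by RT-PCR and capillary electrophoresis with fluorescent labeling; gain-of-signal fitted relative to DMSO control.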

Assay [16] is described as follows: BSK_3C_Proliferation: Cell Proliferation Assessment in the BioMAP Diversity Plus: 3C Assay (AID 2283006). The following applies: primary human endothelial cells (HUVEC). In short, it runs like this:
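HUVEC, sub-confluent; 48 h chemical exposure; 10% TCA fix, 0.1% SRB stain, A560 total protein. Gain or loss of signal fitted both directions vs DMSO control.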

Assay [17] concerns the target Cellular tumor antigen p53 (Homo sapiens) (UniProt P04637). Nature of the assay: ATG_p53_CIS: Attagene CIS-FACTORIAL HepG2 Assay for human p53 Transcription Factor (AID 2282994). The following applies: HepG2 p53 cis-element reporter, Attagene mRNA; actives raise or lower the signal. The essentials: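 Read-out: reporter mRNA by RT-PCR plus capillary electrophoresis with fluorescence detection. Human HepG2 liver cells carried transfected multi-reporter cis-element constructs, dosed 24 h. Gain or loss of signal fitted bidirectionally against DMSO control.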

Assay [18] concerns the target Peroxisome proliferator-activated receptor gamma (Homo sapiens) (UniProt P37231). Nature of the assay: ATG_PPARg_TRANS: Attagene TRANS-FACTORIAL HepG2 Assay for human Peroxisome Proliferator-activated Receptor-gamma (PPARg) (AID 2283007; active = hit-call score of the fitted dose curve at least 0.9, where 1 is the maximum). In short, it runs like this: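 Gain-of-signal endpoint relative to DMSO, derived from reporter mRNA levels quantified by RT-PCR and capillary electrophoresis. Cells were HepG2 transiently expressing a chimeric NR-Gal4 construct with GAL4-UAS reporters, exposed to chemicals for 24 h.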

Assay [19] deals with Nuclear receptor subfamily 1 group I member 2 (Homo sapiens) (UniProt O75469). In words: ATG_PXR_TRANS: Attagene TRANS-FACTORIAL HepG2 Assay for human Pregnane X Receptor (PXR) (AID 2283008; active = hit-call score of the fitted dose curve at least 0.9, where 1 is the maximum). The essentials: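 Trans-factorial format: exogenous NR-Gal4 fusion activity, not endogenous factor, in transfected human HepG2 liver cells. After 24 h dosing, RNA isolated, reverse-transcribed, amplified and resolved by capillary electrophoresis; induction scored versus DMSO.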
Nuclear receptor subfamily 1 group I member 2 (Homo sapiens), sequence (O75469 whole entry, looked up, the tested form may be a part): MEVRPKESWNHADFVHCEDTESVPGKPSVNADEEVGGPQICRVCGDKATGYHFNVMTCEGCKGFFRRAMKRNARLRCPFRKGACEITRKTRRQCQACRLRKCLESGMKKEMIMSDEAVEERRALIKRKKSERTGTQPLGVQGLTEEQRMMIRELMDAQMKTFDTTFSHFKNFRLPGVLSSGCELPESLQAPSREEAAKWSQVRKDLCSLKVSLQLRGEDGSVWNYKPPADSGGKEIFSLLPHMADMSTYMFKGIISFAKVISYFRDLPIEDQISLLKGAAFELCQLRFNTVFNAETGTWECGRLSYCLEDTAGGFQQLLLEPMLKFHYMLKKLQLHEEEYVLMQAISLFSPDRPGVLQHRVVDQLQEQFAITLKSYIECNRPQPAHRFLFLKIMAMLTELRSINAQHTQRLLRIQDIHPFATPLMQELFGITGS

Assay [20] addresses human Peroxisome Proliferator-activated Receptor delta (PPARd), PPARD (gene 5467) (UniProt Q03181). Nature of the assay: ATG_PPARd_TRANS: Attagene TRANS-FACTORIAL HepG2 Assay for human Peroxisome Proliferator-activated Receptor delta (PPARd) (AID 2283002; active = hit-call score of the fitted dose curve at least 0.9, where 1 is the maximum). The essentials: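 Multiplexed trans-activation format: HepG2 liver cells expressing exogenous NR-Gal4 chimeras and GAL4-UAS reporters were exposed for 24 h. Reporter mRNA was detected by RT-PCR with capillary electrophoresis fluorescence; activity fitted as gain of signal relative to DMSO.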

Retinoic acid receptor alpha (Homo sapiens), sequence (P10276 whole entry, looked up, the tested form may be a part): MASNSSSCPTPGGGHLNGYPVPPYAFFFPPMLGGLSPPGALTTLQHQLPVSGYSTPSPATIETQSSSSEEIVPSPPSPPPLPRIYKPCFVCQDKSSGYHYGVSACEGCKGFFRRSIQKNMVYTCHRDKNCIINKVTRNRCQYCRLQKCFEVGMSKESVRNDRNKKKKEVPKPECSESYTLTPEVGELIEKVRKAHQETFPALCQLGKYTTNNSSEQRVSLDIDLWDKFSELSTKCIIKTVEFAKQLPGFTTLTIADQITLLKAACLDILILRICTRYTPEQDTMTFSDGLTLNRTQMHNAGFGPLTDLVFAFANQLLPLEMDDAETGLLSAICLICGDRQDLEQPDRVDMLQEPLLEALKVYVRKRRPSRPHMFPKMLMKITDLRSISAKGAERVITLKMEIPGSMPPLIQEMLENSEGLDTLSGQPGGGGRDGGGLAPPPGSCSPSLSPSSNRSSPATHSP
Transcriptional activator Myb (Homo sapiens), sequence (P10242 whole entry, looked up): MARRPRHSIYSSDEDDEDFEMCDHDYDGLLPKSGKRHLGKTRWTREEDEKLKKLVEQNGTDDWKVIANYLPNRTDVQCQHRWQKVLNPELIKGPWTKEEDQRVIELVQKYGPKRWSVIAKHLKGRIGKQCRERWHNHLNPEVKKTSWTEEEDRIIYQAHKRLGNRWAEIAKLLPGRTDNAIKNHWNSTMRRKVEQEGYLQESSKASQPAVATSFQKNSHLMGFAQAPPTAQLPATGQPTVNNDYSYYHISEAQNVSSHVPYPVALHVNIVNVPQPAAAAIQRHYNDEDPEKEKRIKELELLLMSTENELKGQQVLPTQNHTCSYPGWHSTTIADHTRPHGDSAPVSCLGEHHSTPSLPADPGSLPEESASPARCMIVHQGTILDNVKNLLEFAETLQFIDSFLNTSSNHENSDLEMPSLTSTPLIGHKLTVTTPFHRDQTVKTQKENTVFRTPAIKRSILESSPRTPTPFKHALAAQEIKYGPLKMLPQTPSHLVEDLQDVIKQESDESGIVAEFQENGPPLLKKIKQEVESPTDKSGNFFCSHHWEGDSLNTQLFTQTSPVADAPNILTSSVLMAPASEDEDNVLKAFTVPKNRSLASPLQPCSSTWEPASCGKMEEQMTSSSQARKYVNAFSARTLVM
Myc proto-oncogene protein (Homo sapiens), sequence (P01106 whole entry, looked up): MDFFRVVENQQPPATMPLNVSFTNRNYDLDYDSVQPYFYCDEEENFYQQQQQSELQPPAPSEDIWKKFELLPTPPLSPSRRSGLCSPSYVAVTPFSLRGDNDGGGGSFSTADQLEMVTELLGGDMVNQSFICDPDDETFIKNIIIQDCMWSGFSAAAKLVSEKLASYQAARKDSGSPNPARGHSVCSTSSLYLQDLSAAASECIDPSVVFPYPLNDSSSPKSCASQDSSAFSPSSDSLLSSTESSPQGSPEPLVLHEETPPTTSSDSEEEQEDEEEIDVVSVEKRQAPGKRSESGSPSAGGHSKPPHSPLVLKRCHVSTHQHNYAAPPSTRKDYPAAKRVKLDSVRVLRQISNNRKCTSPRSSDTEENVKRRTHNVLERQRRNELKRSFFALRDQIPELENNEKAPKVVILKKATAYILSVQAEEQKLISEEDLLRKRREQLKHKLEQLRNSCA
human Peroxisome Proliferator-activated Receptor alpha (PPARa), PPARA (gene 5465), sequence (Q07869 whole entry, looked up, the tested form may be a part): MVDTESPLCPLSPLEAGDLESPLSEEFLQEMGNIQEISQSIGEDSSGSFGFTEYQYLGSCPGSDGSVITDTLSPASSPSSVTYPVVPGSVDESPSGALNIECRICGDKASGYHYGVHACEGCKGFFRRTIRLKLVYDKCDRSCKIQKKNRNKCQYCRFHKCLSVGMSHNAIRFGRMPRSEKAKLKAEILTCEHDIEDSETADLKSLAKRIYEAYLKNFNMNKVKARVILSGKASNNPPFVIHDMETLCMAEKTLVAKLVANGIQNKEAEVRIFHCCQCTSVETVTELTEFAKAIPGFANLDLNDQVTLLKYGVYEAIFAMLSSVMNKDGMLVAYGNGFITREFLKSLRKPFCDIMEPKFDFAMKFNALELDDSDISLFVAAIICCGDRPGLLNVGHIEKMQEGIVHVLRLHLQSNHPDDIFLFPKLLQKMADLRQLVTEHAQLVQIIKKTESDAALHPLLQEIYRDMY
Cellular tumor antigen p53 (Homo sapiens), sequence (P04637 whole entry, looked up): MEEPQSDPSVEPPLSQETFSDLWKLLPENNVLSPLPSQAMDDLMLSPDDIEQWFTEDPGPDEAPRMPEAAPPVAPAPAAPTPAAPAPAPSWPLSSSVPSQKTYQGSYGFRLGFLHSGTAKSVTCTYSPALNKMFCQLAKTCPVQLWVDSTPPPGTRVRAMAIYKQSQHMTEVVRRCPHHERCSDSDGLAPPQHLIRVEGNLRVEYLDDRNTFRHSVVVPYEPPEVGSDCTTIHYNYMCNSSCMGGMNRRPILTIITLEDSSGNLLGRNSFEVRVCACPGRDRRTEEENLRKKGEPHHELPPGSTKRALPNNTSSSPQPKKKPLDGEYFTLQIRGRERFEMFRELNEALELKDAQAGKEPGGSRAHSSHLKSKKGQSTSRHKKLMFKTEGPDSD
human Peroxisome Proliferator-activated Receptor delta (PPARd), PPARD (gene 5467), sequence (Q03181 whole entry, looked up, the tested form may be a part): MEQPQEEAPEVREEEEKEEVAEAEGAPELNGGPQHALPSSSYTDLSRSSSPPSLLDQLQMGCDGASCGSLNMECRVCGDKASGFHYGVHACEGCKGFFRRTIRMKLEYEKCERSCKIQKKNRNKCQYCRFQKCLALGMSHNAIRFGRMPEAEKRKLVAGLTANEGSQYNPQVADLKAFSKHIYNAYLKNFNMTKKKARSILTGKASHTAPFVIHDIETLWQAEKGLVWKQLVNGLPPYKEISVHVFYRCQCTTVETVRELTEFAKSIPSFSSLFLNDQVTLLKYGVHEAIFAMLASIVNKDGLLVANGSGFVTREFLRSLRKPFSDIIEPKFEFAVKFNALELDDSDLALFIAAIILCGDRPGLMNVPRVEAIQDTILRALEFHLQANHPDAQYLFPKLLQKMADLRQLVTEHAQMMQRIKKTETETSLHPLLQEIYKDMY
Peroxisome proliferator-activated receptor gamma (Homo sapiens), sequence (P37231 whole entry, looked up, the tested form may be a part): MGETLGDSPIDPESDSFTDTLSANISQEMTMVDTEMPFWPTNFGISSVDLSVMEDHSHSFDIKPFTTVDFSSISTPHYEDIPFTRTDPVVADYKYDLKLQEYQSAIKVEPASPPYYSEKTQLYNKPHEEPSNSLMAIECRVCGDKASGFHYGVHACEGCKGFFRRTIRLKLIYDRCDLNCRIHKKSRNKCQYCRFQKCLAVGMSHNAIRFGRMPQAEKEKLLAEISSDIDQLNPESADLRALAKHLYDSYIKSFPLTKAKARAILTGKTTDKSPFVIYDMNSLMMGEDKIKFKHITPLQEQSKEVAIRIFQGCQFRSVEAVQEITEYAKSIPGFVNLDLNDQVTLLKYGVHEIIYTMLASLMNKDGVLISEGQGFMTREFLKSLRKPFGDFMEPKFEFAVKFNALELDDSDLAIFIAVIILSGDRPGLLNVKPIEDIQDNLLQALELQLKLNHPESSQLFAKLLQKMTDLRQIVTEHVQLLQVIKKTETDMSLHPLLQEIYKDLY

In the case of `CN(C)C(=O)Cl`, the result in assay [1], in assay [2], in assay [3], in assay [4], in [5] and in assay [6] was inactive. Besides, the compound was called inactive in assay [7], in assay [8], in assay [9], in assay [10], in assay [11] and in assay [12]. The result in assay [13], in [14], in assay [15] and in assay [16] was inactive.

As to `CC(O)C(F)(F)C(F)(F)F` (stereo not drawn), the outcome in [1], in assay [2], in [3], in assay [4], in assay [5] and in assay [6] was inactive. The result in assay [7], in [17], in [8], in [9], in assay [10] and in [11] was inactive. The result in assay [12], in assay [13], in assay [14], in assay [15], in [16] and in assay [18] was inactive. In [19], the result was inactive.

`O=C(O)C(F)(F)OC(F)(F)C(F)(F)OC(F)(F)C(=O)O`: the call in assay [1], in [2], in assay [3], in [4], in assay [5] and in [6] was inactive. The call in assay [7], in assay [8], in assay [9], in assay [10], in assay [11] and in [12] was inactive. The call in [20], in [13] and in assay [16] was inactive.

`CCOP(=S)(OCC)SCn1nnc2ccccc2c1=O`: the call in assay [1], in assay [3], in assay [4], in assay [5], in assay [7] and in assay [17] was inactive. Also, the outcome in assay [9], in assay [10], in [11], in assay [13] and in [16] was inactive. Also, the AC50 in [2] was 58.6 µM (active); in [6] it was 1.6 µM (active); in assay [8], 10.7 µM (active); in assay [18], 28.5 µM (active).

Regarding `Oc1ccccc1Br`, the call in [1], in [2], in assay [3], in assay [4], in assay [5] and in assay [6] was inactive. In addition, the result in assay [7], in assay [17], in assay [12] and in assay [19] was inactive.

Turning to `c1nc[nH]n1`, the call in assay [1], in assay [2], in assay [3], in assay [4], in [5] and in assay [6] was inactive. Moreover, the compound was classed as inactive in assay [7], in assay [17], in assay [8], in assay [9], in [10] and in assay [11]. For the same compound, the call in [12], in assay [13], in assay [16] and in assay [18] was inactive.

As to `O=S(=O)(F)C(F)(F)C(F)(F)C(F)(F)C(F)(F)C(F)(F)C(F)(F)C(F)(F)C(F)(F)F`, the outcome in assay [1], in [2], in assay [3], in [4], in assay [5] and in [6] was inactive. The outcome in assay [7], in assay [8], in [9], in assay [10], in assay [11] and in assay [12] was inactive. For the same compound, the outcome in [20], in [13], in [15], in [16], in [18] and in [19] was inactive. Further, the AC50 in assay [6] was 63.6 µM (active).

Turning to `O=C(O)C(F)(F)OC(F)(F)C(F)(F)OC(F)(F)F`, the call in assay [1], in assay [2], in assay [3], in assay [4], in assay [5] and in assay [6] was inactive. The call in assay [7], in [8], in assay [9], in assay [10], in [11] and in assay [20] was inactive. Moreover, the outcome in assay [13], in [15], in assay [16] and in [19] was inactive. Moreover, the AC50 in assay [12] is 17.9 µM (active) and 15.4 µM (active); in assay [18] it was 122 µM (active) and 84.6 µM (active).

As a reminder, the AC50 is the concentration giving half of the maximal activity seen.
